# Screening results: PubChem, National Center for Advancing Translational Sciences (NCATS)
# This is a sample that favours compounds with a hit; in the whole collection about 6.5% have one here.
# Lassa entry inh = inhibitors of Lassa virus binding or cell entry; Lassa virus pseudotype entry inhibition, cell reporter; Potency, µM (highest dose often 37.9 µM), for the others: at the top dose activity change, negative = inhibition, actives largely listed as inhibitors; 300,000 compounds, 1.2% hits; AID 540256; calls by dose curve; tested in HEK293 cells; note: potency is the fitted concentration of half-maximal effect; nearly all actives have a fitted effect of over 50% in size
# Vaccinia Venus = inhibitors of vaccinia virus (Venus reporter); Vaccinia virus Venus reporter expression, fluorescence; 330,000 compounds, 0.46% hits; Potency, µM (series often up to 36.5 µM), for the others: at the top dose activity change, negative = inhibition, usual class: inhibitors; calls by dose curve; tested in A549 cells; note: potency is the fitted concentration of half-maximal effect; nearly all actives have a fitted effect of over 30% in size
# Marburg entry inh = Marburg virus entry inhibition; AID 540276; Marburg virus pseudotyped entry inhibition, cell reporter; Potency, µM (series often up to 37.8 µM), without a hit: at the top dose activity change, negative = inhibition, actives largely listed as inhibitors; 300,000 compounds, 1.8% hits; calls by dose curve; tested in HEK293 cells; note: potency is the fitted concentration of half-maximal effect
# FMDV antiviral = blocks foot and mouth disease virus; FMDV antiviral cell-based qHTS; Potency, µM (series often up to 57.9 µM), inactives show top-dose activity change, negative = inhibition, most hits filed as inhibitors; 410,000 compounds, 1.2% hits; calls by dose curve; tested in HEK293T cells; note: read-out not given here; potency is the fitted concentration of half-maximal effect; nearly all actives have a fitted effect of over 45% in size
# Vaccinia mCherry = inhibitors of vaccinia virus infection (mCherry reporter signal). Vaccinia virus mCherry reporter infection, fluorescence. Potency, µM (titrated, usually from 36.5 µM), without a hit: at the top dose activity change, negative = inhibition, most hits filed as inhibitors. 310,000 compounds, 0.63% hits. AID 720579; calls by dose curve; tested in A549 cells; note: potency is the fitted concentration of half-maximal effect; nearly all actives have a fitted effect of over 35% in size
# HCMV antiviral = blocks human cytomegalovirus replication; 410,000 compounds, 4.5% hits; HFF cells, HCMV-luciferase reporter, 72 h; active compounds read low; AID 1259415; activity change, negative = inhibition, % at 57.5 µM; in the data active = activity change below about -60%; inconclusive = no clear call, values can overlap the other calls; inactive = above about -39%
#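 Luciferase read-out from HCMV-luciferase-infected HFFs (MOI 1 PFU/cell) 72 h post infection at 37C; compounds added after 16 h cell attachment; activity normalized between buffer-only basal and Salinomycin (10uM) inhibitor controls.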
# Numbers without * were called inactive; i = inactive; ? = inconclusive; / = not tested or not shown; [ ] = remark or other dose. % is set by controls: 0 for no effect and ±100 for the full control effect.
SMILES,Lassa entry inh,Vaccinia Venus,Marburg entry inh,FMDV antiviral,Vaccinia mCherry,HCMV antiviral
CNC(=S)N/N=C/c1cn(CCOc2cccc(OC)c2)c2ccccc12,?,?,?,-5%,4µM*,202
CCOc1ccc(OCC)c(S(=O)(=O)NCCOC23CC4CC(CC(C4)C2)C3)c1,?,?,?,-23%,-14%,-73*
O=C1CCC[C@H]2[C@@H](Cc3ccccc3)[C@@H](NS(=O)(=O)c3ccc([N+](=O)[O-])cc3)CC[C@]23CCCN13,/,/,/,/,/,-30
COc1cccc(C(C)(O)c2nc(-c3ccoc3)cs2)c1 (centres undefined),/,1%,/,0%,-8%,53
COCC(=O)N1CCC2(CC1)CCN(C(=O)Nc1cccc(F)c1)CC2,/,/,/,-6%,/,/
CCOc1ccccc1NC(=O)CN(C)S(=O)(=O)c1ccc2nc(C)sc2c1,21%[46.1 µM],-14%,-14%[46.1 µM],-23%,-17%,4
O=C1CC(c2ccc(O[C@@H]3OC(CO)[C@@H](O)C(O)C3O)cc2)Oc2cc(O)ccc21 (some centres undefined),/,/,/,8%,/,/
CCOC(=O)c1ccc(NC(=O)c2c(C)oc3nc(C)nc(N4CCCC4)c23)cc1,?,-18%,/,-8%,-4%,77
Cc1ccccc1-c1ccc2c(c1)O[C@@H](CN(C)C(=O)Nc1ccc(C(F)(F)F)cc1)[C@H](C)CN([C@@H](C)CO)S2(=O)=O,/,?,/,-24%,?,-76*
c1ccc2c(c1)N1CCCN=C1N2CCN1CCCCC1,-26%,/,13µM*,-9%,/,?
N#Cc1ccc(CSc2nnc(-c3cccc(S(=O)(=O)N4CCCCC4)c3)o2)cc1,?,?,?,-28%,/,-66*
Cc1ccc(C(=O)c2c3ccc(C(F)(F)F)cc3[n+]([O-])n2CCCN)cc1,/,?,/,-13%,?,-2
Cc1ccc(S(=O)(=O)N(C)CCN(C)c2nc(-c3cccs3)nc3ccccc23)cc1,/,-14%,/,/,-1%,/
CCn1cc(Cl)c(C(=O)Nc2c(C)nn(Cc3c(F)c(F)c(F)c(F)c3F)c2C)n1,3%[46.1 µM],?,-1%[46.1 µM],2%,?,-9
CN1CC(=O)N(CC(=O)NCc2ccc3c(c2)OCO3)C1=O,21%,-9%,7%,1%,i,-102*
COc1cc(S(=O)(=O)NCCOC23CC4CC(CC(C4)C2)C3)c(OC)cc1Cl,?,-10%,?,-24%,-27%,-63*
S=C(NCCSCc1ccc(Cl)cc1Cl)Nc1ccccc1,?,?,?,?,-30%,-62*
CNC(=S)NN=C(C)CCCC(C)=NNC(=S)NC,?,-5%,-21%,-21%,i,106
O=C(NCc1ccccn1)c1cccc(S(=O)(=O)NCc2ccccc2)c1,0%,-11%,-15%,41%,i,-15
O=C(c1ccccc1)N1N=C(C(F)(F)F)CC1(O)c1ccccc1O (centres undefined),/,/,/,?,/,41
CCOC(=O)c1cc(-c2ccccc2)n(CCC(=O)Nc2ccc(C(F)(F)F)cc2)c1C,?,-24%,/,?,-30%,-98*
CCC(=NCc1ccco1)c1c(O)n(C2CCCCC2)c(=O)[nH]c1=O,3.7µM*,/,-2%,?,/,-29
CCCCn1c(C)cc2c(c1=O)[C@H]1O[C@](CCCC)(Cc3cc(C#N)ccc31)O2,?,/,-18%[14.2 µM],/,/,/
CCCNC(=O)N1CCN(c2nc(C(C)C)c3c(c2C#N)CC(C)(C)OC3)CC1,/,?,/,?,-9%,-66*
CCn1c(-c2ccc(N(C)C)cc2)nc2ccccc21,?,/,?,-27%,/,-96*
SMILES,Lassa entry inh,Vaccinia Venus,Marburg entry inh,FMDV antiviral,Vaccinia mCherry,HCMV antiviral
Cc1cccc(NC(=O)/C(C#N)=C/c2cn(CC(=O)NCc3ccco3)c3ccccc23)c1,6%,3%,?,-18%,-12%,-63*
O=C(Nc1ccc(N2CCN(C(=O)c3ccccc3)CC2)cc1)c1ccc2c(c1)OCCO2,?,-11%,?,32µM*,-4%,-69*
CCOc1[nH]c(/N=C/c2ccc(OC)cc2)c(C#N)c1C#N,/,102%,/,/,-12%,/
O=C(/C=C/c1ccc2c(c1)OCO2)c1ccc[nH]1,?,?,?,30%,?,-7
CCCCOc1ccc(C(C)NC(=O)CN2C(=O)CSc3ccc(S(=O)(=O)N4CCOCC4)cc32)cc1 (centres undefined),-21%[46.1 µM],-21%,/,-8%,-21%,-12
O=C(CSC1=NNC(c2ccccn2)S1)Nc1cccc(Cl)c1 (centres undefined),-26%,?,?,13%,?,-78*
CC(=O)N(c1nc(CCl)cs1)c1c(C)cc(C)cc1C,-2%[46.1 µM],-3%,4%[46.1 µM],-2%,i,-19
CCOC(=O)c1c(NC(=O)c2ccc(-n3cnnn3)cc2)sc2c1CCCC2,16µM*,-8%,?,-25%,-12%,/
Cc1ccc(S(=O)(=O)N2CCCCC2)cc1NC(=O)Cn1ncc(Cl)c(Cl)c1=O,/,/,/,20µM*,/,-97*
CN1CCC(Oc2ccccc2Sc2ccccc2)CC1,8.2µM*,?,10µM*,?,?,-77*
Cc1cc(C)n(-c2ccc(C(=O)Nc3cccc(S(=O)(=O)N(C)C)c3)cc2)n1,?,-26%,?,22µM*,-17%,-96*
COc1ccc2nc(Nc3nc(CSc4nnnn4-c4ccccc4)cc(=O)[nH]3)nc(C)c2c1,0%,/,1%,15%,/,-10
O=[N+]([O-])c1ccc(/C=N/NC(=S)Nc2ccc(Cl)cc2Cl)s1,/,/,/,-21%,/,-64*
Cc1ccc2cc(CN(CC3CCCO3)C(=S)NCc3ccco3)c(=O)[nH]c2c1C (centres undefined),5.8µM*,-11%,0.63µM*,32%,-19%,-63*
CCOc1ccc(/C=C2\SC(=S)N(CCC(=O)O)C2=O)cc1,-24%[46.1 µM],-12%,?,0.32µM*,-13%,-64*
CCc1ccccc1-n1nnnc1SCC(=O)Nc1ccc(N2CCN(C)CC2)cc1,/,/,/,-16%,/,-22
CN(C)c1ncc2nc(CCc3ccccc3)c(=O)n(CCc3ccccc3)c2n1,/,/,/,-2%,/,/
COc1ccccc1CCn1cnc(-c2ccc(F)cc2F)c1CC(C)C,/,/,/,/,/,-84*
COc1ccc(NC(=S)N(CCCN2CCOCC2)Cc2cn(C)c3ccccc23)cc1,?,-1%,?,5%,i,-98*
CC(=O)Nc1ccc(S(=O)(=O)NC(CC(=O)NCCCN2CCOCC2)C(C)C)cc1 (centres undefined),-4%,-19%,5%[46.1 µM],-12%,/,12
Oc1c(C(Nc2cccnc2)c2ccccc2F)ccc2cccnc12 (centres undefined),/,?,/,/,10µM*,/
Cc1ccc(-c2nnc(Nc3ccc(C(N)=O)cc3)c3ccccc23)cc1S(=O)(=O)N1CCCCC1,?,-16%,/,-20%,-14%,-33
CC(=O)Nc1ccc(CNc2nc3cc(-c4ccsc4)sc3c(=O)n2C)cc1,/,-17%,/,0%,6%,-66*
COCCC(=O)NCC1Cc2cc(Cl)cc(-c3ccc4[nH]ccc4c3)c2O1 (centres undefined),/,-4%,/,1%,-9%,/
